# Reference: ChEMBL document CHEMBL1961873, “Compounds: GSK PKIS; Assays: Nanosyn kinase panel” (2012)
# How the values were obtained:
# [1] = target: Death-associated protein kinase 1 (Homo sapiens) (UniProt P53355); conditions: at 1 µM;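 further: each value is a mean inhibition figure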
# [2] = target: T1, Serine/threonine-protein kinase DCLK2 (Homo sapiens) (UniProt Q8N568); conditions: at 0.1 µM
# T1 sequence (whole entry): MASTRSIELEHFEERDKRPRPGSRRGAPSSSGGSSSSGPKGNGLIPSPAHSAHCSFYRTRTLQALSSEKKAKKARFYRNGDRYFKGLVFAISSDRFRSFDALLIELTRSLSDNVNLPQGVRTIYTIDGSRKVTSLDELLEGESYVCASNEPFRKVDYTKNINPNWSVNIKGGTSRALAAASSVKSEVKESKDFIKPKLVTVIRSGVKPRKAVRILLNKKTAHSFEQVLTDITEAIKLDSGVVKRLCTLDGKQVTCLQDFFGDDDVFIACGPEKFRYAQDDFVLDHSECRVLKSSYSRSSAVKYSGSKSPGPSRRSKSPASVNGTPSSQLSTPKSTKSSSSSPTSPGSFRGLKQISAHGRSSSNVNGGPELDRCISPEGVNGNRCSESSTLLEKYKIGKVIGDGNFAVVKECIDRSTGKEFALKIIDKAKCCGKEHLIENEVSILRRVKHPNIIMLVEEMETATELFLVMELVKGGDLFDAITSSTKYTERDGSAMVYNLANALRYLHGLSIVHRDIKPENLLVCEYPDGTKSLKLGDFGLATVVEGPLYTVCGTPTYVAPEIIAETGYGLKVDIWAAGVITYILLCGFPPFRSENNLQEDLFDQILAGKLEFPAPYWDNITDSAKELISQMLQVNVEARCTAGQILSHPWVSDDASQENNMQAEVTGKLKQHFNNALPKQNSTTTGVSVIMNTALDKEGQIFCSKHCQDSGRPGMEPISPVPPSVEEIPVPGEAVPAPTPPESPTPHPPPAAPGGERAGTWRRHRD
# [3] = target: T1, Serine/threonine-protein kinase DCLK2 (Homo sapiens); conditions: at 1 µM
# [4] = target: MAP kinase-activated protein kinase 2 (Homo sapiens) (UniProt P49137); conditions: at 0.1 µM
# [5] = target: MAP kinase-activated protein kinase 2 (Homo sapiens) (UniProt P49137); conditions: at 1 µM
# [6] = target: MAP kinase-activated protein kinase 3 (Homo sapiens) (UniProt Q16644); conditions: at 0.1 µM
# [7] = target: MAP kinase-activated protein kinase 3 (Homo sapiens) (UniProt Q16644); conditions: at 1 µM
# [8] = target: Serine/threonine-protein kinase MARK1 (Homo sapiens) (UniProt Q9P0L2); conditions: at 0.1 µM
# [9] = target: Serine/threonine-protein kinase MARK1 (Homo sapiens) (UniProt Q9P0L2); conditions: at 1 µM
# [10] = target: MAP/microtubule affinity-regulating kinase 3 (Homo sapiens) (UniProt P27448); conditions: at 0.1 µM
# [11] = target: MAP/microtubule affinity-regulating kinase 3 (Homo sapiens) (UniProt P27448); conditions: at 1 µM
# [12] = target: T2, MAP/microtubule affinity-regulating kinase 4 (Homo sapiens) (UniProt Q96L34); conditions: at 0.1 µM
# T2 sequence (whole entry): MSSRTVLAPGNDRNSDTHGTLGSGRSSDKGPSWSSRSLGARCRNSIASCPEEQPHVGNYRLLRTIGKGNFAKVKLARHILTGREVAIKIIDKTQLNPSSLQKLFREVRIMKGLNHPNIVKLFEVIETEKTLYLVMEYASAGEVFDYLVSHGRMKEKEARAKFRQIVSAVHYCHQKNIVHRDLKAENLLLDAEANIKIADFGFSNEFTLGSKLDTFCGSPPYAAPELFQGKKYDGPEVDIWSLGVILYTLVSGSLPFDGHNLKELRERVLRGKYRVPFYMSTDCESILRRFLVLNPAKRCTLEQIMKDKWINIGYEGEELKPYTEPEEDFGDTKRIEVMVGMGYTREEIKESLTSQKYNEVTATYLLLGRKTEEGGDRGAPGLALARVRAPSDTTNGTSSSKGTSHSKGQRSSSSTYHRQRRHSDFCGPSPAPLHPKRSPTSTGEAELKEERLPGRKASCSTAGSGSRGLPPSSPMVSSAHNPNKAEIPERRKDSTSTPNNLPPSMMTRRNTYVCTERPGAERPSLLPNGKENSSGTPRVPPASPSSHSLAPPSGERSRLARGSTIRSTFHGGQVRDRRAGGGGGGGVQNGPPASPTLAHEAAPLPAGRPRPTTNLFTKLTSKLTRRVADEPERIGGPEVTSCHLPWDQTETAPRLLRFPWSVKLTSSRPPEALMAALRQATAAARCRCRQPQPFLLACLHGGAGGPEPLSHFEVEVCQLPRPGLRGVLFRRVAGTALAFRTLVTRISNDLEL
# [13] = target: T2, MAP/microtubule affinity-regulating kinase 4 (Homo sapiens); conditions: at 1 µM
# [14] = target: Maternal embryonic leucine zipper kinase (Homo sapiens) (UniProt Q14680); conditions: at 0.1 µM
# [15] = target: Maternal embryonic leucine zipper kinase (Homo sapiens) (UniProt Q14680); conditions: at 1 µM
# [16] = target: MAP kinase-interacting serine/threonine-protein kinase 1 (Homo sapiens) (UniProt Q9BUB5); conditions: at 0.1 µM
# [17] = target: MAP kinase-interacting serine/threonine-protein kinase 1 (Homo sapiens) (UniProt Q9BUB5); conditions: at 1 µM
# [18] = target: MAP kinase-interacting serine/threonine-protein kinase 2 (Homo sapiens) (UniProt Q9HBH9); conditions: at 0.1 µM
# [19] = target: MAP kinase-interacting serine/threonine-protein kinase 2 (Homo sapiens) (UniProt Q9HBH9); conditions: at 1 µM
# [20] = target: Serine/threonine-protein kinase MARK2 (Homo sapiens) (UniProt Q7KZI7); conditions: at 0.1 µM;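 further: mean percent inhibition of PAR-1Balpha kinase activity, reported from the GSK PKIS screen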
# Sequence of MAP/microtubule affinity-regulating kinase 3 (Homo sapiens) (P27448 whole entry, looked up): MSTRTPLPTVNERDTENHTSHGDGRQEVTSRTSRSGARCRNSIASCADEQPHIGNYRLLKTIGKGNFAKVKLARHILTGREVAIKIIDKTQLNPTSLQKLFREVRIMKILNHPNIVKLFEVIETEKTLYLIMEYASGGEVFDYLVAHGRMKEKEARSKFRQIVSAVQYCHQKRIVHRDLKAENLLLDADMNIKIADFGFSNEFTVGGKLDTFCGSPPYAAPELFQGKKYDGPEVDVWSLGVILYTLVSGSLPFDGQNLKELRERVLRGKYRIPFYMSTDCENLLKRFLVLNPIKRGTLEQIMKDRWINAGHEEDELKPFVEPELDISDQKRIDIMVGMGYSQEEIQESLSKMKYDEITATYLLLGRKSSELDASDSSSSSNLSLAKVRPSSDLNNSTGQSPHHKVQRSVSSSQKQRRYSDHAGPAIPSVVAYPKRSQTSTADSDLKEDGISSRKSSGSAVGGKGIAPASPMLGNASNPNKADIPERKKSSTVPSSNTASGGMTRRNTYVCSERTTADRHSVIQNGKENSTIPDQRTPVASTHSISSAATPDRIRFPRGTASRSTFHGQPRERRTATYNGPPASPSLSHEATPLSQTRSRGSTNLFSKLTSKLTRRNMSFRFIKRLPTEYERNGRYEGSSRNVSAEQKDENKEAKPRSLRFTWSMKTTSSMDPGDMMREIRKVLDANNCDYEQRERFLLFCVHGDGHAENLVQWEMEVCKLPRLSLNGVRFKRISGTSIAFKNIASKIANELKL
# Sequence of MAP kinase-activated protein kinase 3 (Homo sapiens) (Q16644 whole entry, looked up): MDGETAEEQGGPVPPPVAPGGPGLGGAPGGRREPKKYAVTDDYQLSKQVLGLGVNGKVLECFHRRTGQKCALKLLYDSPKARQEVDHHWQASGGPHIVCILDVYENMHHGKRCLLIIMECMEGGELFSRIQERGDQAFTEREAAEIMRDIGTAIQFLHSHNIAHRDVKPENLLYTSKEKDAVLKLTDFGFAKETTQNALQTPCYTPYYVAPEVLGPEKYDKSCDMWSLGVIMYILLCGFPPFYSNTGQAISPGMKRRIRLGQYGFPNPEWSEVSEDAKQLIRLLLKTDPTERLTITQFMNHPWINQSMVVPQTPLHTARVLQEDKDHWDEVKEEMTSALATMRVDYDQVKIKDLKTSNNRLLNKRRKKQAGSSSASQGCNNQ
# Sequence of Maternal embryonic leucine zipper kinase (Homo sapiens) (Q14680 whole entry, looked up): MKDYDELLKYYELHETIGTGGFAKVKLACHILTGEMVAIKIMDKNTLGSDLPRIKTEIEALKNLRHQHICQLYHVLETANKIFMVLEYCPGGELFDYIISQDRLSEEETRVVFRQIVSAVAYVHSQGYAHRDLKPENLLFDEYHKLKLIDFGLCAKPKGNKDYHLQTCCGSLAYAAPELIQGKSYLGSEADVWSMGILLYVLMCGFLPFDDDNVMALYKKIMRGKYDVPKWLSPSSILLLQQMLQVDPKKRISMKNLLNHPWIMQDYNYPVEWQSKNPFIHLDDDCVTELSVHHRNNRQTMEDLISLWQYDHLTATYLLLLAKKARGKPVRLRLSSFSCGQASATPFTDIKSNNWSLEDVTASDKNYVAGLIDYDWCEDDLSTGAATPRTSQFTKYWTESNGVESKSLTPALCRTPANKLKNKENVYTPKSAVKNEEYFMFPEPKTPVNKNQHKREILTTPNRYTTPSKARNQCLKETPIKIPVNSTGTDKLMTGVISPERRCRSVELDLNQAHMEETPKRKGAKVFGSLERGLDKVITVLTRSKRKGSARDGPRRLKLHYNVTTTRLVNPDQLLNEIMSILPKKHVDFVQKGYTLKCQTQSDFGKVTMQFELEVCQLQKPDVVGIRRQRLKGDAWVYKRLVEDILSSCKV
# Sequence of MAP kinase-activated protein kinase 2 (Homo sapiens) (P49137 whole entry, looked up): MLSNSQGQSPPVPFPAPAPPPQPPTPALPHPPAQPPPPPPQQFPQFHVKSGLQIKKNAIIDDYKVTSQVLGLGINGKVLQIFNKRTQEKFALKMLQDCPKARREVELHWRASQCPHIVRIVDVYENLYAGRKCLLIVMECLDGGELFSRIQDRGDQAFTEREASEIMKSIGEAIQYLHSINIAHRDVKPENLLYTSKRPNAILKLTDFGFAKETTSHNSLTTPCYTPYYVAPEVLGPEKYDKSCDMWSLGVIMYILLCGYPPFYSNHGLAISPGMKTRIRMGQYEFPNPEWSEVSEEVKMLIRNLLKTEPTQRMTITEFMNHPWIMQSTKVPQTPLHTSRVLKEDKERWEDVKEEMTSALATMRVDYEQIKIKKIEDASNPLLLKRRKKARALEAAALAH
# Sequence of Serine/threonine-protein kinase MARK1 (Homo sapiens) (Q9P0L2 whole entry, looked up): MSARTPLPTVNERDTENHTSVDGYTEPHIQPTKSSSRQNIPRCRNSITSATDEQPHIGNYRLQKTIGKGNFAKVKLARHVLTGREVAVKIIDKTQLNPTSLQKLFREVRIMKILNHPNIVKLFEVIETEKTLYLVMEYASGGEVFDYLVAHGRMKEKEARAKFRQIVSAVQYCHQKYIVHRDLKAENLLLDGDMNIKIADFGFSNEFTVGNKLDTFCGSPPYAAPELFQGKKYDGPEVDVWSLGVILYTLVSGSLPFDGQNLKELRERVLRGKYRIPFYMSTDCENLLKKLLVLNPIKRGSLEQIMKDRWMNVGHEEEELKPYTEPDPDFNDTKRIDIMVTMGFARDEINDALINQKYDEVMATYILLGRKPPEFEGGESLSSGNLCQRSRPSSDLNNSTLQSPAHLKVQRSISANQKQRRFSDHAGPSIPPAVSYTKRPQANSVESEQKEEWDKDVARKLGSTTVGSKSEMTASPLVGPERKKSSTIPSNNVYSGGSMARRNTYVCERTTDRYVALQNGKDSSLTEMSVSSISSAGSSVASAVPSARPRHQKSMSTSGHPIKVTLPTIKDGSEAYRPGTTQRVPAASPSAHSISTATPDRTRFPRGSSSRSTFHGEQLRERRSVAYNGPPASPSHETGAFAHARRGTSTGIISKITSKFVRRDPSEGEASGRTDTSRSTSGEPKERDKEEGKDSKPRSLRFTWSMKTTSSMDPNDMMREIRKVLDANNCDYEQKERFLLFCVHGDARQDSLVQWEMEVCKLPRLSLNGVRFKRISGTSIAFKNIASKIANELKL
# Sequence of MAP kinase-interacting serine/threonine-protein kinase 2 (Homo sapiens) (Q9HBH9 whole entry, looked up): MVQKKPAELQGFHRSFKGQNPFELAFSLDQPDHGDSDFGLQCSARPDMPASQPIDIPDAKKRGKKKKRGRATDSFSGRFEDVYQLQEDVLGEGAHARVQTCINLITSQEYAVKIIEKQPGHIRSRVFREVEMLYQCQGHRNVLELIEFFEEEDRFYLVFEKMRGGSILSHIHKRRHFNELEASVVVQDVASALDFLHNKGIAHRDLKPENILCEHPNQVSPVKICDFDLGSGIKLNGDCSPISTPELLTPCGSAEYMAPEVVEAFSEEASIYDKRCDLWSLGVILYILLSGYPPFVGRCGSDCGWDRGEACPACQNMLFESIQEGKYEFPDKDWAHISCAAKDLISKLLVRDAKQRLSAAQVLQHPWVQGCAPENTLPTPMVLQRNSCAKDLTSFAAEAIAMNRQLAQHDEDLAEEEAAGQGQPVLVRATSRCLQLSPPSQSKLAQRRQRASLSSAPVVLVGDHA
# Sequence of Death-associated protein kinase 1 (Homo sapiens) (P53355 whole entry, looked up): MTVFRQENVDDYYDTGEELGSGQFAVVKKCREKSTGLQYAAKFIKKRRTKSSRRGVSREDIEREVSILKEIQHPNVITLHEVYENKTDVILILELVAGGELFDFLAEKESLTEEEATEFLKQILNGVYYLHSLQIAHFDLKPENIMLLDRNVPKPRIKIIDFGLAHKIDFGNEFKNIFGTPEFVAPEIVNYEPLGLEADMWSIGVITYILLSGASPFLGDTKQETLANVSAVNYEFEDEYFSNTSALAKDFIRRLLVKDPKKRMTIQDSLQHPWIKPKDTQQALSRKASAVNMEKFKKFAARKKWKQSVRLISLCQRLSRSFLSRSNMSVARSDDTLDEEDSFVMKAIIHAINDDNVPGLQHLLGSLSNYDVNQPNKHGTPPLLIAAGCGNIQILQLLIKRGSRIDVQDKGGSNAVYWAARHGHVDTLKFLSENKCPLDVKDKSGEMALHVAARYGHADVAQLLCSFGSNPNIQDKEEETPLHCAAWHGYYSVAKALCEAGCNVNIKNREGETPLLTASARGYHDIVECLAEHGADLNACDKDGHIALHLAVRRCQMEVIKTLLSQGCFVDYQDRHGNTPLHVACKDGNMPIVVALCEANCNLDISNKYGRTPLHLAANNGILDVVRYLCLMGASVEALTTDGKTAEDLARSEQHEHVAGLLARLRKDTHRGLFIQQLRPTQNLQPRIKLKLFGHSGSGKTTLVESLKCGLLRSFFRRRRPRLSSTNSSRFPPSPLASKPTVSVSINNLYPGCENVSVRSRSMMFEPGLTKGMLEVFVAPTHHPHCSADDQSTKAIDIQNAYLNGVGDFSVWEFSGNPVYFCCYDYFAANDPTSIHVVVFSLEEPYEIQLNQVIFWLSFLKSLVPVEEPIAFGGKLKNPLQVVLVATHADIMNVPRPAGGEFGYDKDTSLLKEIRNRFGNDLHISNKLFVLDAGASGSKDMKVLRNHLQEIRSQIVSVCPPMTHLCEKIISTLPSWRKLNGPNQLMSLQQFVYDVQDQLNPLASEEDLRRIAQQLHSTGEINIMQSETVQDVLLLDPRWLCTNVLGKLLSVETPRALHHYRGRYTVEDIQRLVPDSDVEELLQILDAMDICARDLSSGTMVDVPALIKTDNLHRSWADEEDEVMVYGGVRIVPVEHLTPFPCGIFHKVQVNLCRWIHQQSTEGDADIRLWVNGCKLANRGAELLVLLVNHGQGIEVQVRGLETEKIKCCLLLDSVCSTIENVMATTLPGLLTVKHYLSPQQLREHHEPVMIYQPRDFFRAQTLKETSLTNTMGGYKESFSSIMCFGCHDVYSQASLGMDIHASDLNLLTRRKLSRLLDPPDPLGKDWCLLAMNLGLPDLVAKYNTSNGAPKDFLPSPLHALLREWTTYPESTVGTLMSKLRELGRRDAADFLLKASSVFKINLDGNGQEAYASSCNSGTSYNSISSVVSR
SMILES,inhibition [1],inhibition [2],inhibition [3],inhibition [4],inhibition [5],inhibition [6],inhibition [7],inhibition [8],inhibition [9],inhibition [10],inhibition [11],inhibition [12],inhibition [13],inhibition [14],inhibition [15],inhibition [16],inhibition [17],inhibition [18],inhibition [19],inhibition [20]
CCc1nccc2c1nc(-c1nonc1N)n2CC,2.17%,-1.22%,4.54%,-0.33%,-0.34%,0.57%,2.5%,1.68%,1.49%,1%,-0.48%,0.74%,0.5%,-0.92%,0.69%,-0.04%,2.83%,-0.46%,4.5%,0.35%
CN(c1ccc(NC(=O)Nc2c(Cl)cccc2Cl)cc1)c1ccnc(Nc2cccc(CS(C)(=O)=O)c2)n1,4.43%,3.64%,4.12%,0.46%,1.08%,0.42%,0.31%,3.52%,10.8%,2.64%,13.3%,2.82%,12.8%,3.73%,3.32%,10.2%,27.9%,20.4%,45.6%,-0.82%
Clc1ccc(CNc2nccc(-c3cnn4ncccc34)n2)cc1,11.8%,-0.21%,-0.19%,3.88%,3.81%,7.41%,7.89%,1.55%,1.16%,0.99%,2.59%,-0.78%,-0.74%,-0.99%,16.4%,1.08%,6.48%,1.92%,10.7%,-0.61%
CN1CCN(CCCNc2nc3ccc(Oc4ccc(NC(=O)Nc5cc(C(F)(F)F)ccc5F)cc4)cc3[nH]2)CC1,-0.71%,-6.99%,-0.8%,-0.45%,-0.49%,3.34%,18.3%,0.78%,0.66%,5.08%,0.11%,1.5%,2.34%,0.4%,-0.26%,2.77%,15.5%,0.67%,9.51%,-0.44%
O=C(Nc1n[nH]c2cc(-c3cc(F)ccc3F)ccc12)C1CC1,-0.43%,1.87%,0.55%,1.65%,1.03%,3.84%,3.99%,2.47%,5.89%,2.76%,-0.14%,2.5%,5.44%,2.11%,5.13%,3.39%,12.6%,1.25%,2.16%,-1.51%
NC(=O)c1cc(-c2ccncc2)cc(-c2ccccc2)c1N,-2.35%,1.2%,1.19%,-0.48%,-0.33%,1.32%,-0.36%,4.42%,8.02%,5.42%,11.9%,2.69%,1.61%,4.36%,7.85%,3.23%,9.56%,2.09%,6.55%,2.08%
CCN(CC)Cc1ccc(Nc2nccc(-c3cnn4ncccc34)n2)cc1,1.28%,-4.15%,1.64%,0.69%,2.01%,2.61%,3.32%,4.03%,20.9%,4.34%,24.7%,4.42%,18.9%,12.5%,55.4%,2.28%,9.82%,2.76%,8.84%,3.28%
CCc1cccc(CC)c1/C=C/c1cncc(C(=O)NC)c1,4.2%,1.1%,1.19%,0.82%,0.99%,4.47%,3.44%,2.28%,1.27%,3.86%,0.43%,0.15%,1.03%,1.61%,3.83%,1.04%,3.27%,0.49%,1.79%,-0.01%
C#Cc1cccc(Nc2ncnc3ccc(OCCCCNCCS(C)(=O)=O)cc23)c1,2.74%,-0.45%,-4.44%,2.15%,1.98%,4.84%,4.44%,5.11%,8.02%,5.17%,6.08%,2.28%,3.56%,3.6%,8.09%,9.11%,46.7%,4.73%,31.8%,1.67%
Fc1ccc(-c2c(-c3ccncc3)nc3n2CCS3)cc1,-1.77%,-5.23%,-4.37%,0.4%,0.36%,1.43%,1.3%,2.07%,3.24%,1.44%,11.9%,1.3%,2.25%,4.24%,7.4%,0.84%,8.91%,0.34%,6.79%,1.04%
Cc1nnc(-c2ccc(C)c(-c3ccc(C(=O)NCc4ccc(Cl)cc4)cc3)c2)o1,1.9%,-1.39%,-8.11%,1.41%,0.78%,5.02%,15.7%,2.82%,4.92%,0.14%,-1.1%,2.02%,1.96%,4.87%,5.52%,2.03%,6.45%,0.86%,1.57%,1.6%
O=C1NC(=O)C(c2cccc(Cl)c2)=C1Nc1ccc(Cl)c(C(=O)O)c1,3.41%,0.79%,-4.18%,1.73%,1.21%,2.96%,3.57%,2.35%,3.49%,3.32%,8%,0.26%,1.44%,-0.69%,3.67%,3.32%,5.32%,2.61%,4%,-2.87%
CCS(=O)(=O)c1ccc(OC)c(Nc2ncc(-c3ccccc3Cl)o2)c1,4.97%,-0.26%,5.11%,0.24%,-0.21%,2.9%,3.29%,0.31%,0.38%,1.45%,-1.14%,-1.13%,0.41%,-0.46%,3.44%,1.1%,5.2%,0.17%,7.7%,1.4%
